40 compounds from PubChem BioAssay (NCATS) can be followed below.

Inconclusive results are not listed. Where a call stands in place of a potency, no number is given. The source made the active and inactive calls. The call rests on the fitted dose curve; in most records, active means well fitted cell-killing curve with a large enough effect; inconclusive means small, poorly fitted or top-dose-only effect, or effect the other way; inactive means flat fitted curve, though single readings scatter.
Potency means the concentration at half of the fitted maximal effect.

The nature of this assay: qHTS of pediatric cancer cell lines to identify multiple opportunities for drug repurposing: Confirmatory screen for Rh18 cells (AID 1347125). Further: nearly all actives have a fitted effect of over 55% in size. Conditions: Rh18 rhabdomyosarcoma cells, viability; series mostly up to 45.9 µM. An excerpt: Drug repurposing or repositioning has been offered as a strategy for drug development in oncology programs. This approach has special potential for childhood cancers and other rare or orphan diseases, where the expected return on new drug development has been a disincentive to pharmaceuticals.
In this project we exploit the poly-pharmacology of drugs to discover new indications via phenotypic screening of a panel of 19 well-characterized cell lines derived from solid tumors seen in children and adolescents. The goal is to identify approved drugs with previously unrecognized anticancer properties that has the potential to reveal new mechanisms and biological processes involved in carcinogenesis or drug resistance. We employed a titration-based paradigm (quantitative high-throughput screening or qHTS), where all compounds were tested at multiple concentrations for their effect on cell viability. Concentration-response curves (CRCs) were derived directly from the primary screen, and both potency and efficacy values were used to identify compounds with robust bioactivity profiles. We screened the NIH Chemical Genomics Center (NCGC) Pharmaceutical Collection (NPC) and Mechanism Interrogation Plate (MIPE) small molecule collections of approved and investigational compounds against these cell lines; and measured metabolically active cells after 48 hours of compound treatment as a proxy for cell viability.
Assay Submitter: Nathalia J. Martinez, National Center for Advancing Translational Sciences, National Institutes of Health, Rockville, MD, USA; email: natalia.martinez@nih.gov
[1] Shen, M et al. Quantitative high-throughput phenotypic screening of pediatric cancer cell lines identifies multiple opportunities for drug repurposing. Oncotarget 2017 Dec 19;9(4):4758-4772. PMID 29435139.
The cells were obtained from University of North Carolina (UNC), Pediatric Preclinical Testing Program (PPT), and Coriell Institute (CI).
qHTS cell viability assay:
Cells were assayed in growth media at a density of 500-1,000 cells/well. Five microliters of cells were dispensed into 1,536-well, white, solid-bottom, TC-treated plates (Greiner Bio One) using a multidrop dispenser and incubated at 37 degrees C, 5% CO2, under a humidified atmosphere for 5 hours. Twenty-three nanoliters of compounds and controls (neutral control DMSO or positive control bortezomib at final concentration of 2.3 µM) were subsequently transferred by Kalypsys pintool. For primary screens, the MIPE collection was tested at 11-point dilutions (final concentrations range from 0.78 nM to 46 µM) and the NPC collection at 8-point dilutions (final concentrations range from 0.59 nM to 46 µM). Compounds tested in follow-up screens were assayed at 11-point dilutions. Cells were incubated for 48 hours, followed by addition of 3 µL of CellTiter-Glo (Promega). After a 15 min incubation at room temperature, samples were analyzed for luminescence intensity using a ViewLux High-throughput CCD imager equipped with clear filters.
For orientation: In qHTS, concentration-response curves come from the screen itself.
For `CCC(=O)N1CCN(c2ccc(-n3c(=O)ccc4cnc5ccc(-c6cnc7ccccc7c6)cc5c43)cc2C(F)(F)F)CC1`, the Potency result is “inactive”.

Turning to `CC1(C)CC(=O)c2c(C(F)(F)F)nn(-c3ccc(C(N)=O)c(NC4CCC(O)CC4)c3)c2C1` (stereo not given), the Potency was 0.261 µM (active).

As to `Cc1ccc(S(=O)(=O)Nc2nc3ccccc3nc2Nc2ccc3nsnc3c2)cc1`, the Potency result is “inactive”.

For the compound `CCOC(=O)[C@H](CCc1ccccc1)N[C@@H](C)C(=O)N1CCCC1C(=O)O` (stereo not given in full), the Potency is 13.1 µM (active).

As to `CC(C)n1c(C=C[C@H](O)C[C@H](O)CC(=O)O)c(-c2ccc(F)cc2)c2ccccc21`, the Potency was 8.27 µM (active).

With `COc1cc(CNC(=O)CCCCC=CC(C)C)ccc1O`, the Potency result was “inactive”.

On to `O=C1NC(=O)C(c2cnc3ccccn23)=C1c1cn2c3c(cccc13)CN(C(=O)N1CCOCC1)CC2`, for which the Potency result is “inactive”.

Turning to `COC(=O)[C@H](c1ccccc1Cl)N1CCc2sccc2C1`, the Potency entry is “inactive”.

For `CC[C@]1(O)C[C@H]2CN(CCC3=c4ccccc4=N[C]3[C@@](C(=O)OC)(c3cc4c(cc3OC)N(C)[C@H]3[C@@](O)(C(N)=O)[C@H](O)[C@]5(CC)C=CCN6CC[C@]43[C@@H]65)C2)C1`, the Potency entry was “inactive”.

Regarding `COc1cc2c(cc1Cc1cccc(Cl)c1F)c(=O)c(C(=O)O)cn2[C@H](CO)C(C)C`, the Potency result was “inactive”.

Turning to `Cc1csc(-c2nnc(Nc3ccc(Oc4ncccc4-c4ccnc(N)n4)cc3)c3ccccc23)c1`, the Potency entry was “inactive”.

Turning to `OCCn1cc(-c2ccc3c(c2)CCC3=NO)c(-c2ccncc2)n1`, the Potency entry was “inactive”.

Take `CC1CNc2c(cccc2S(=O)(=O)N[C@@H](CCCN=C(N)N)C(=O)N2CC[C@@H](C)C[C@@H]2C(=O)O)C1` (stereo not given in full): the Potency entry was “inactive”.

`CC(C)(C)c1[nH]cnc1C=c1[nH]c(=O)c(=Cc2ccccc2)[nH]c1=O`: the Potency is 0.016 µM (active).

For the compound `Cc1cccc(-c2[nH]c(C(C)(C)C)nc2-c2ccc3c(c2)OCO3)n1`, the Potency entry was “inactive”.

Regarding `CNC(=O)[C@H](CC1=CN=C2C=CCC=C12)NC(=O)[C@@H](CC(=O)NO)CC(C)C`, the Potency was 1.47 µM (active).

Turning to `Cc1ccc(C(=O)N(CCCN)[C@@H](c2oc3cc(Cl)ccc3c(=O)c2Cc2ccccc2)C(C)C)cc1`, the Potency was 26.1 µM (active).

As for `CN(C)CC[C@H](CSc1ccccc1)Nc1ccc(S(=O)(=O)NC(=O)c2ccc(N3CCN(Cc4ccccc4-c4ccc(Cl)cc4)CC3)cc2)cc1[N+](=O)[O-]`, the Potency is 1.31 µM (active).

Take `COc1ccc2c(c1)c(C1=C(c3c[nH]c4ccccc34)C(=O)NC1=O)cn2CCCN(C)C`: the Potency entry was “inactive”.

As for `CC1(C)OC2CC3C4CC(F)C5=CC(=O)C=CC5(C)C4C(O)CC3(C)[C@]2(C(=O)CO)O1` (stereo not given in full), the Potency result was “inactive”.

With `CC(C)C[C@H](NC(=O)c1cc2ccccc2s1)C(=O)N1CCN(C(=O)[C@H](CO)NS(=O)(=O)c2ccc(Cl)cc2Cl)CC1`, the Potency result is “inactive”.

For `CC(=O)N1CCN(c2ccc(OCc3nn(C)c(C)c3-c3cccc4c(CCCOc5cc(C)c(Cl)c(C)c5)c(C(=O)O)n(Cc5cccnc5)c34)cc2)CC1`, the Potency entry was “inactive”.

`CO[C@H]1/C=C\O[C@@]2(C)Oc3c(C)c(O)c4c(O)c(c5c(nc6cc(C)ccn65)c4c3C2=O)NC(=O)C(C)=CC=C[C@H](C)[C@H](O)[C@@H](C)[C@@H](O)[C@@H](C)[C@H](OC(C)=O)[C@H]1C`: the Potency result is “inactive”.

Regarding `C[C@@]1(c2cc(-c3cncnc3)c(F)cc2F)CCSC(N)=N1`, the Potency entry was “inactive”.

With `COc1cc2ncnc(Nc3cc(Br)c(O)c(Br)c3)c2cc1OC`, the Potency result is “inactive”.

For the compound `C=CC(=O)Nc1cccc(Sc2nc(Nc3ccc(N4CCN(C)CC4)cc3)ncc2Cl)c1`, the Potency is 16.5 µM (active).

For the compound `FC(F)(F)c1ccc(C=Cc2nc(COc3ccc(CCCCn4ccnn4)cc3)co2)cc1`, the Potency entry was “inactive”.

Consider `CC(C)C[C@@H](C(=O)N[C@H](C(=O)OC1CCCC1)c1ccccc1)[C@H](O)C(=O)NO`, for which the Potency result is “inactive”.

Consider `CCN(CCO)CCCOc1ccc2c(Nc3cc(CC(=O)Nc4cccc(F)c4)[nH]n3)ncnc2c1`, for which the Potency entry was “inactive”.

Take `O=C(CC12CC3CC(CC(C3)C1)C2)Nc1cccc2nc(NCCNCCO)ccc12`: the Potency result was “inactive”.

For the compound `CO[C@H]1/C=C\O[C@@]2(C)Oc3c(C)c(O)c4c(O)c(c(C=NN5CCN(C6CCCC6)CC5)c(O)c4c3C2=O)NC(=O)C(C)=CC=C[C@H](C)[C@H](O)[C@@H](C)[C@@H](O)[C@@H](C)[C@H](OC(C)=O)[C@H]1C`, the Potency entry is “inactive”.

With `O=C1Nc2ccc(I)cc2C1=Cc1cc(Br)c(O)c(Br)c1`, the Potency entry is “inactive”.

As for `NC(N)=Nc1nc(CSCCC(N)=NS(N)(=O)=O)cs1`, the Potency result is “inactive”.

As for `Cc1ccc(C(=O)N(CCCN)[C@@H](c2nc3cc(Cl)ccc3c(=O)n2Cc2ccccc2)C(C)C)cc1`, the Potency result was “inactive”.

As for `C[C@@]1(C(=O)Nc2ccc(F)nc2)CCCN1c1nc(Nc2cc(C3CC3)[nH]n2)c2cccn2n1`, the Potency is 7.37 µM (active).

As for `Cc1c(C(=O)Nc2ccc(N3C[C@@H](C)O[C@@H](C)C3)nc2)cccc1-c1ccc(OC(F)(F)F)cc1`, the Potency result is “inactive”.

Consider `C=C1[C@H](n2cnc3c(=O)[nH]c(N)nc32)C[C@H](O)[C@H]1CO`, for which the Potency entry was “inactive”.

Turning to `CCC(=O)OCC(=O)[C@@]1(OC(=O)CC)[C@@H](C)C[C@@H]2[C@H]3CCC4=CC(=O)C=C[C@]4(C)[C@@]3(F)[C@@H](O)C[C@@]21C`, the Potency result is “inactive”.

`C[C@@H]1[C@H](O)[C@@H](C)C=CC=CC=CC=CC=CC=CC=C[C@H](O[C@@H]2O[C@H](C)[C@H](O)[C@H](N)[C@@H]2O)C[C@@H]2O[C@](O)(C[C@@H](O)C[C@@H](O)[C@H](O)CC[C@@H](O)C[C@@H](O)CC(=O)O[C@H]1C)C[C@H](O)[C@@H]2C(=O)O`: the Potency entry is “inactive”.

In the case of `CN(C)CCN(C)C(=O)c1ccc(NC(=O)Nc2ccc(-c3nc(N4CCOCC4)c4ccn(CC(F)(F)F)c4n3)cc2)cc1`, the Potency was 3.29 µM (active).
